Results: PubChem BioAssay AID1347074 (Center for Chemical Genomics, University of Michigan, 2019)
The whole screen tested about 47,000 compounds, of which about 2,800 (6%) were called active. This excerpt belongs to a sample that is enriched for actives. A number with no mark means an inactive call. No stated cut-off is given here; in the data, active means z-score above about 3 (passing the limit was not always enough); inactive means the rest.

Biological target: Endoribonuclease Dicer (Homo sapiens) (UniProt Q9UPY3)
Test: Dicer cleavage of pre-miR-21 blockers – biochemical, cat-ELCCA, chemiluminescence, primary screen (AID 1347074);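 further: plate controls were vehicle for no effect and no enzyme for full effect; higher signal means more uncleaved substrate so more Dicer inhibition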
Conditions: cat-ELCCA pre-miR-21 Dicer processing, at 25 µM, stronger effect = higher value

Chain of Endoribonuclease Dicer (Homo sapiens) (Q9UPY3 whole entry, looked up): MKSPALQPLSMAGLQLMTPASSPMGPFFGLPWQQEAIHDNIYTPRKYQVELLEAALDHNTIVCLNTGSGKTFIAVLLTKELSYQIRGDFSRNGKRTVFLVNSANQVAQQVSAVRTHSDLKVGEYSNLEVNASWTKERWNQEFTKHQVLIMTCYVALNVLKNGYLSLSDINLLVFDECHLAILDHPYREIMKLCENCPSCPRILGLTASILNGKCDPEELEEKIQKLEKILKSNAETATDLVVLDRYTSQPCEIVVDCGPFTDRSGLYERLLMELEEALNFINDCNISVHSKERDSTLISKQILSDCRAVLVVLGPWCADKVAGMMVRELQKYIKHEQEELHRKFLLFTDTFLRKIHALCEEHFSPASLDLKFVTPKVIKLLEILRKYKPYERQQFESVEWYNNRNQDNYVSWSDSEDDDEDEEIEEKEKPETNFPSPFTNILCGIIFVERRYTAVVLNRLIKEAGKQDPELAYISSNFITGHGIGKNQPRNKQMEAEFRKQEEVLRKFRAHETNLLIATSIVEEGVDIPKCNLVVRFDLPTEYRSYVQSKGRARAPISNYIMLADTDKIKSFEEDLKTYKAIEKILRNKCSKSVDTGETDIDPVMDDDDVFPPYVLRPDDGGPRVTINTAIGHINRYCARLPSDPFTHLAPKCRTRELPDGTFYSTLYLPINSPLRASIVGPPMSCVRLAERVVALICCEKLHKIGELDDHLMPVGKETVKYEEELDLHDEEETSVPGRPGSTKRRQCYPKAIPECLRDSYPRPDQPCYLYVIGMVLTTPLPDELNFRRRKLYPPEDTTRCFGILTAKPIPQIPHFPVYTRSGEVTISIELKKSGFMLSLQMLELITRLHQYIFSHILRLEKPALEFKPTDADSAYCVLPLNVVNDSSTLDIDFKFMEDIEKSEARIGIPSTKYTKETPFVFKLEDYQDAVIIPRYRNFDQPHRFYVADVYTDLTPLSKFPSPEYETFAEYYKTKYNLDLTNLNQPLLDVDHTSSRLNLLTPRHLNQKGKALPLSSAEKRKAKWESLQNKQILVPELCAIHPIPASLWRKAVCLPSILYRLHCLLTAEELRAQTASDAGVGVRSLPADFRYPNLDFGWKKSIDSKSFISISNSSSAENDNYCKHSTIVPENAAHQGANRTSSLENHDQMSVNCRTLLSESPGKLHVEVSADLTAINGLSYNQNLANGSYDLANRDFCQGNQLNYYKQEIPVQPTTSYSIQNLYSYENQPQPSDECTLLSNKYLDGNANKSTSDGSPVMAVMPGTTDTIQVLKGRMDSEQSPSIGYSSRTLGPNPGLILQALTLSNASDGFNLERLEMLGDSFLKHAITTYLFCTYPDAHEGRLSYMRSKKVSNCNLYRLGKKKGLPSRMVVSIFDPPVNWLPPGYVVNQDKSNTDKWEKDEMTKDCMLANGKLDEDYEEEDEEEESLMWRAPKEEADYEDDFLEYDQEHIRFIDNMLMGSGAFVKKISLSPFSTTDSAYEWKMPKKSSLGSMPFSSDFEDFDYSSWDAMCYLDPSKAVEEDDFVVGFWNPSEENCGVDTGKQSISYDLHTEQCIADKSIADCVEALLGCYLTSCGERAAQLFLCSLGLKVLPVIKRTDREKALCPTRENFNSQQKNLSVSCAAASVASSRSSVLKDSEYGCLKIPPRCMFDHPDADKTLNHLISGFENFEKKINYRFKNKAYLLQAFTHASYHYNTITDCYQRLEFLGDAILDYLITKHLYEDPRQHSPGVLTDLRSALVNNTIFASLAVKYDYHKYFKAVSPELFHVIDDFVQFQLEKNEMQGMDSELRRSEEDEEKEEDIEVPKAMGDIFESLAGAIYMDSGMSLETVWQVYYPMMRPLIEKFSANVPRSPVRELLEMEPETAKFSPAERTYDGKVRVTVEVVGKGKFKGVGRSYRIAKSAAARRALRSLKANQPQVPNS

| Compound | z-score |
| --- | --- |
| Cc1sc2nc(-c3ccccc3F)oc(=O)c2c1C | 3.11 (active) |
| CC(c1ccccc1)C1C(C#N)=C(N)Oc2n[nH]c(-c3ccccc3)c21 (stereo not given) | -0.54 |
| CC1=C(C(=O)OCC2CCCO2)C(c2ccc(-c3ccccc3)cc2)C2=C(CCCC2=O)N1 (stereo not given) | 1.9 |
| CC1=NOC(=O)C1C(c1cccc(Br)c1)c1c(C)[nH]n(-c2ccccc2)c1=O (stereo not given) | -4.75 |
| O=C1C2=C(Nc3ccccc3S(=O)(=O)C2c2ccc(Cl)cc2)c2ccccc21 (stereo not given) | 5.21 (active) |
| O=C1NNC(c2ccccc2)=N/C1=C\c1ccc(Cl)cc1 | -3.16 |
| Cc1ccc(C2Nc3nonc3NC3=C2C(=O)CC(C)(C)C3)cc1 (stereo not given) | -0.08 |
| Cc1oc2cc(Br)c(OC(=O)c3ccco3)cc2c1C(=O)OC(C)C | 1.65 |
| CC(C)N1CNc2nc3ccccc3n2C1 | 1.6 |
| Cc1cc(C)c(C#N)c(Sc2ccc(Cl)cc2)n1 | -0.54 |
| CC(CC(=O)O)Oc1ccc(Cl)cc1[N+](=O)[O-] (stereo not given) | -0.09 |
| C=CCN(C(=O)c1ccccc1Cl)c1ccccc1C(=O)NCC(=O)OCC | -0.79 |
| Clc1ccc(Cn2c(-c3ccco3)nc3ccccc32)cc1 | 2.46 |
| CC1([N+](=O)[O-])COC(c2ccccc2)OC1 (stereo not given) | 1.75 |
| CN(C)c1ccc(/C=C2\CCC/C(=C\c3ccc(N(C)C)cc3Cl)C2=O)c(Cl)c1 | 3.37 (active) |
| COc1ccc(-c2cc(C(F)(F)F)n3ncnc3n2)cc1OC | 4.99 (active) |
| COc1cccc(C2Nc3ccccc3-c3cc(C)nn32)c1O (stereo not given) | -0.43 |
| CC(C)c1cc(C(C)C)c(S(=O)(=O)NCc2cccnc2)c(C(C)C)c1 | -0.34 |
| CC(=O)Oc1cc2c(C(=O)N3CCN(c4ccccc4)CC3)c(C)oc2c2ccccc12 | 3.08 (active) |
| Cn1c2c(c(=O)n(C)c1=O)C(c1ccc(F)cc1)C1=C(N2)c2ccccc2C1=O (stereo not given) | 1.52 |

| Compound | z-score |
| --- | --- |
| COc1ccc(-c2noc(-c3ccc(Br)cc3)n2)cc1 | 1.15 |
| COc1ccc(-c2csc3nc(-c4ccccc4F)oc(=O)c23)cc1OC | 0.98 |
| O=C(O)C1=Cc2cc(Cl)ccc2OC1 | 1.52 |
| CC(C)NC(=S)N/N=C/c1ccn[nH]1 | 3.01 (active) |
| O=c1[nH]c(SCc2ccccc2)nnc1-c1ccccc1 | 0.5 |
| O=C(Nc1cccc2ncccc12)c1sc2ccccc2c1Cl | 0.23 |
| COc1cccc(CNC2CS(=O)(=O)CC2O)c1 (stereo not given) | 0.5 |
| CCOC(=O)c1cnn2c1nc(Oc1cc(C(F)(F)F)cc(C(F)(F)F)c1)c1ccccc12 | -0.15 |
| Cn1c(-c2ccccc2)nc2c(c1=O)C1(CCCCC1)Cc1ccccc1-2 | -0.41 |
| CN(C)C(=O)Sc1nnc(C2CC2)n1-c1ccc(Cl)cc1 | 15.9 |
| Cc1cc(N2C(=O)CC(C)(C)CC2=O)n(C)n1 | -0.86 |
| CCOc1ccc(S(=O)(=O)N2CCSC2c2cccc(Cl)c2)cc1 (stereo not given) | 1.41 |
| Oc1ccc(C2Nc3cccc4cccc(c34)N2)cc1 | 0.15 |
| CC1=C(C(=O)Nc2ccccc2)C(c2cccs2)C(C#N)=C(SCC(=O)O)N1 (stereo not given) | 0.54 |
| COc1cc(/C=C2/N=C(c3ccccc3)N(C)C2=O)cc(OC)c1OC | 2.54 |
| O=C1/C(=C/c2ccc(Cl)cc2)CCC/C1=C\c1ccc(Cl)cc1 | -1.13 |
| Cc1nc(-n2cccc2)sc1C(=O)N/N=C/c1ccc(Cl)cc1 | 0.46 |
| COc1ccc(C2CC(=O)c3cn4nc(C)nc4nc3C2)cc1OC (stereo not given) | -0.07 |
| COC(=O)c1cc(NC(=O)NC(=O)c2c(Cl)cccc2Cl)ccc1S(=O)(=O)Cc1ccc(Cl)cc1 | 1.45 |
| CC(=O)c1ccc(OCc2ccc(Cl)c(Cl)c2)c(C)c1O | -0.27 |

| Compound | z-score |
| --- | --- |
| O=c1c2c(-c3ccc(Cl)cc3)csc2nc2c3ccccc3c(N3CCN(CCO)CC3)nn12 | -0.37 |
| O=c1oc2ccccc2c2c1ncn2CCCN1CCOCC1 | 0.33 |
| COc1ccc(Cl)cc1NC(=O)CSc1nc2ncccc2[nH]1 | 3.45 (active) |
| CCCCOc1cc(O)c2c(=O)cc(-c3ccccc3)oc2c1 | -0.66 |
| CCCCN1C(=O)C2(/C(=C(/O)c3ccc(F)cc3)C(=O)C(=O)N2CCCOC)c2ccccc21 (stereo not given) | 2.27 |
| O=c1c(-c2ccccc2)coc2cc(O)ccc12 | 3.37 (active) |
| COc1ccc(-n2cnc3cc(NCc4ccco4)ccc32)cc1 | 6.39 (active) |
| CC(=O)Nc1cc(Sc2ccc(C)cc2)c(F)cc1[N+](=O)[O-] | -0.55 |
| Clc1ccc(-c2csc(N/N=C\c3ccn[nH]3)n2)cc1 | 0.61 |
| FC(F)(F)c1nc(-c2ccccc2)ncc1-c1nnnn1-c1ccccc1 | 3.06 (active) |
| O=C1Nc2ccc(S(=O)(=O)Nc3ccc4oc(=O)sc4c3)c3cccc1c23 | 1.49 |
| COc1ccc(-c2cnc3cc(-c4ccc(Cl)cc4)nn3c2N)cc1OC | 1.34 |
| CCOC(=O)c1sc(SC(C)C)c2c1CC(C)(C)CC2=O | -1.12 |
| Cc1ccc(NC(=O)C/C(N)=N/O)cc1Cl | 1.48 |
| Cc1cc(C)c2c(c1)C(=O)C(c1cc(=O)c3ccccc3[nH]1)C2=O (stereo not given) | 1.92 |
| COC(=O)c1ccccc1-c1c2ccc(=O)cc-2oc2cc(O)ccc12 | 7.57 (active) |
| CCc1nc(-c2ccc(-c3ccccc3)nc2OC)no1 | 0.85 |
| COc1ccc(N2CCN(Cc3nc4c(c(=O)n(C)c(=O)n4C)n3CC(=O)C(C)(C)C)CC2)cc1 | -2.02 |
| Cc1ccc2c(c1)sc1ncc(NC(=O)c3ccc(C(C)(C)C)cc3)c(=O)n12 | -1.01 |
| O=C(NC(=S)Nc1nc(-c2ccc(Cl)cc2)cs1)C1CC1 | 1.34 |
